CYP2C19 inh = human CYP2C19 inhibition; CYP2C19 Supersomes, luciferin-H EGE luminescence, 30 min; inhibition, % at 5 µM; hit rate 21% among 96,000; P33261;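 active means CYP2C19 inhibition above a set limit at 5 µM in the primary screen, cut at about 50% in these data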
Target sequence (P33261 whole entry, looked up): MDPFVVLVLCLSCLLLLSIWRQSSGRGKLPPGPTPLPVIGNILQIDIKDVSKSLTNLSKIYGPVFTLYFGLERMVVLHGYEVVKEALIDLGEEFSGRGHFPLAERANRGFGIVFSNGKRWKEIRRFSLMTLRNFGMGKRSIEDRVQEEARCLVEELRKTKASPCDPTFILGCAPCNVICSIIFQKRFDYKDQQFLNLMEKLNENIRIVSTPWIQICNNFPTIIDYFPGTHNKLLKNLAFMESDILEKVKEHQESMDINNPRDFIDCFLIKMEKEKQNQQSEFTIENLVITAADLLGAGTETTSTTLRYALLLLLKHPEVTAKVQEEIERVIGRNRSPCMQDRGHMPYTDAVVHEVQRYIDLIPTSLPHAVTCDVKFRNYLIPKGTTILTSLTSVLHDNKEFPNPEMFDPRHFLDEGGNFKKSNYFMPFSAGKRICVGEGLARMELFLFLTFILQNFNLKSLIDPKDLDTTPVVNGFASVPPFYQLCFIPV
CYP2C19 act = cytochrome P450 2C19 (human) activation; 96,000 tested, under 10 active; AID 1025; activation factor at 5 µM; recombinant CYP2C19, luciferin-H EGE luminescence; active compounds read high; 0 = fully inhibited enzyme, 1 = untreated enzyme; P33261;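 active means activation factor of at least 2 at 5 µM in the primary screen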
CYP2C9 act = increases human cytochrome P450 2C9 activity; P11712; recombinant CYP2C9, luciferin-H conversion, luminescence; active compounds read high; factor 1 = untreated enzyme, 0 = blocked; activation factor at 5 µM; hit rate 1.4% among 96,000; AID 1024;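 active means activation factor of 2 or more for CYP2C9 at a 5 µM dose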
CYP2C9 inhib = inhibitors of human CYP2C9. P11712. CYP2C9 Supersomes, luciferin-H conversion, luminescence. inhibition, % at 5 µM. hit rate 20% among 96,000;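 active means blocking of liver enzyme CYP2C9 beyond about 50% at 5 µM, limit read from the data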
MRP resist rev = MRP-mediated drug resistance reversal. hit rate 0.04% among 85,000. differential viability (reversal), % at 10 µM. H69AR cells + 2 uM doxorubicin, CellTiter-Glo, 72 h;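 active means viability drop by adding the cancer drug above about 55%, with treated viability meeting a 40% cutoff, limit read from the data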;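 further: larger differential means the compound sensitizes cells more to doxorubicin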
MRP-1 activ = activates MRP-1. hit rate 0.61% among 140,000. H69AR cells + doxorubicin, viability rescue, CellTiter-Glo. viability increase, % at 10 µM. AID 799;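 active means viability gain under doxorubicin at or above a set limit, the compound median plus 3 SD, cut at about 4.7% in these data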;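 further: MRP-1 overexpressing cells given doxorubicin 25 µM after compound pretreatment; 18-22 h compound pretreatment then 72 h with doxorubicin before readout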
Large screens that a line does not name were inactive. Sampled rows, rich in hits. Any-hit rate of the full collection: about 21%.

COC(=O)c1cccc(NC(=O)CN(c2ccc3c(c2)OCO3)S(C)(=O)=O)c1C	CYP2C19 inh 90.1, CYP2C9 inhib 70.8
O=C1c2ccccc2COc2ccc(O)cc21	none
O=C(c1ccncc1)N1CCN(c2ccc(F)cc2)CC1	CYP2C19 inh 91
Cn1nc(-c2ccc(N3CCOCC3)c(NS(=O)(=O)c3ccc(Cl)cc3)c2)c2ccccc2c1=O	CYP2C19 inh 85.5, CYP2C9 inhib 84.3
O=C(c1cc2nc(-c3ccco3)cc(C(F)(F)F)n2n1)N1CCN(c2ccc(F)cc2)CC1	CYP2C19 inh 81, CYP2C9 inhib 64
Cc1ccc(S(=O)(=O)N2CCN(C(=O)CSC3CCCC3)CC2)c(C)c1	CYP2C19 inh 76.4
Cc1ccc(NC2(c3nnnn3-c3c(C)cccc3C)CCCCC2)cc1	none (no result: CYP2C19 inh, CYP2C19 act, CYP2C9 act, CYP2C9 inhib, MRP resist rev)
Cc1ccc(OCC(=O)OCC(=O)c2c(N)n(C)c(=O)n(C)c2=O)cc1C	CYP2C19 inh 60
CCOC(=O)C1=C(CC)OC(N)=C(C#N)C1c1cc(OC)ccc1OC (stereo not drawn)	CYP2C19 inh 82, CYP2C9 inhib 98 (no result: MRP resist rev)
O=C(NC(=O)c1cccc(OC(F)(F)C(F)F)c1)OC1CCS(=O)(=O)C1 (stereo not drawn)	none
N#CC1=C(N)Oc2cc3ccccc3cc2C1c1cccnc1 (stereo not drawn)	CYP2C19 inh 66, CYP2C9 inhib 82
Cc1ccc2nc(C(=O)O)c(C(=O)O)nc2c1	none
CCc1ccc(S(=O)(=O)NCc2csc(-c3ccccc3)n2)s1	CYP2C9 inhib 76
O=C(Cc1ccc(-n2c(=O)[nH]c3ccsc3c2=O)cc1)N1CCN(c2ccc(Cl)cc2)CC1	MRP-1 activ 5.0 (no result: CYP2C19 inh, CYP2C19 act, CYP2C9 act, CYP2C9 inhib, MRP resist rev)
CS(=O)(=O)N(CC(=O)Nc1ccccc1C(=O)N1CCOCC1)c1ccc2c(c1)OCO2	none
O=S(=O)(NC1CCCC1)c1ccc(S(=O)(=O)N2CCCN(Cc3ccccc3)C2)cc1	CYP2C19 inh 98.5, CYP2C9 inhib 95.0
CCOC(=O)N1CCN(C(=O)c2ccc(NC(C)=O)cc2)CC1	none
CCN1CCCC1CNC(=O)c1nn(-c2ccc(C)cc2)c(=O)c2c1c1ccccc1n2C (stereo not drawn)	none (no result: CYP2C19 inh, CYP2C19 act, CYP2C9 act, CYP2C9 inhib, MRP-1 activ)
Cc1cc(C(=O)N/N=C/c2cccs2)no1	none (no result: CYP2C19 inh, CYP2C19 act, CYP2C9 act, CYP2C9 inhib, MRP resist rev)
CC(=NCCc1ccccc1)C1=C(O)CCC1=O	none
Cc1nn2c(-n3ccnc3)c3c(nc2c1-c1ccccc1)CCC3	CYP2C19 inh 96.5, CYP2C9 inhib 63.1
N#Cc1c(NC(=O)CSc2ncc(-c3ccccc3)n2CC2CCCO2)sc2c1CCCC2 (stereo not drawn)	CYP2C19 inh 60, CYP2C9 inhib 73
CCOC(=O)c1sc2nc(NC(=O)C3CC3)sc2c1C	CYP2C19 inh 52.7
COc1ccc(C(=O)NNC2=CC(=O)CC(C)(C)C2)cc1	none (no result: CYP2C19 inh, CYP2C19 act, CYP2C9 act, CYP2C9 inhib, MRP resist rev)
CCOC(=O)C1CCCN(C(=O)c2ccc([N+](=O)[O-])c(C)c2)C1 (stereo not drawn)	none (no result: CYP2C19 inh, CYP2C19 act, CYP2C9 act, CYP2C9 inhib, MRP resist rev)
O=C(OCc1cnc(Cl)s1)c1cccc(Cl)c1Cl	CYP2C19 inh 92 (no result: MRP resist rev)
CCCCC(SCC(=O)Nc1ccccc1)C(=O)O (stereo not drawn)	CYP2C9 inhib 70.5 (no result: MRP resist rev)
O=C(OCc1nnc(-c2ccccc2)o1)C1=COCCO1	CYP2C19 inh 50.7
COc1ccc(CN2C(=O)c3ccccc3C2=O)cc1C(=O)OCC(=O)NC1CCCCC1	none (no result: CYP2C19 inh, CYP2C19 act, CYP2C9 act, CYP2C9 inhib, MRP resist rev)
NCc1ccccc1COc1ccccc1	none (no result: CYP2C19 inh, CYP2C19 act, CYP2C9 act, CYP2C9 inhib, MRP resist rev)
Cc1cccc(C(=O)Nc2sc(C)c(-c3ccccc3)c2C#N)c1	none (no result: MRP resist rev)
Cc1oc2c(C)c3oc(=O)c4c(c3cc2c1C)CCCC4	CYP2C19 inh 96, CYP2C9 inhib 50
CC(NCc1ccc2c(c1)OCO2)C(=O)NC1CCCc2ccccc21 (stereo not drawn)	none
O=C(c1cc(-c2ccccc2)nc2ccccc12)N1CCc2ccccc2C1	none (no result: CYP2C19 inh, CYP2C19 act, CYP2C9 act, CYP2C9 inhib, MRP resist rev)
Cc1[nH]nc2c1C(c1ccccn1)N(c1ccc(Br)cc1)C2=O (stereo not drawn)	none
Cc1ccc(C(C)C)c(OCC(=O)Nn2c(C)nc3ccccc3c2=O)c1	CYP2C9 inhib 84
CCCS(=O)(=O)Nc1c(OC)ccc2c1c(C(=O)OCC)c(C)n2C	none (no result: CYP2C19 inh, CYP2C19 act, CYP2C9 act, CYP2C9 inhib, MRP resist rev)
COc1ccccc1CNC(=O)c1ccc(NS(=O)(=O)c2c(C)noc2C)cc1	CYP2C9 inhib 78 (no result: MRP resist rev)
Cc1cc(=O)oc(C)c1C(=O)NCCNC(=O)c1c(C)cc(=O)oc1C	none
CCOc1ccc(Br)cc1S(=O)(=O)Nc1ccc(Cl)c(S(=O)(=O)N(C)C)c1	none (no result: CYP2C19 inh, CYP2C19 act, CYP2C9 act, CYP2C9 inhib, MRP resist rev)
Cc1cc2nc(-c3ccc(SCC(=O)Nc4ccc5c(c4)OCCO5)nc3)[nH]c2cc1C	CYP2C9 inhib 77.5 (no result: MRP resist rev)
Cn1cnc2c1c(=O)n(CC(O)CO)c(=O)n2C (stereo not drawn)	none
Cc1cccc(C)c1NC(=O)c1cn(-c2ccccc2)nc1-c1ccccc1	none (no result: CYP2C19 inh, CYP2C19 act, CYP2C9 act, CYP2C9 inhib, MRP resist rev)
O=C(NN1CCOCC1)c1cc(-c2ccc(Br)cc2)nc2ccccc12	none (no result: CYP2C19 inh, CYP2C19 act, CYP2C9 act, CYP2C9 inhib, MRP resist rev)
COc1ccc(OC)c(C2=NOC(C(=O)NCCN3CCOCC3)C2)c1 (stereo not drawn)	none
CC(NC(=O)CCCCCCN1C(=O)c2ccccc2C1=O)c1ccc2c(c1)CCCC2 (stereo not drawn)	none (no result: CYP2C19 inh, CYP2C19 act, CYP2C9 act, CYP2C9 inhib, MRP resist rev)
CCCCN1CCc2[nH]c(=S)[nH]c(=O)c2C1	none (no result: CYP2C19 inh, CYP2C19 act, CYP2C9 act, CYP2C9 inhib, MRP resist rev)
CN(C)CC(C)(C)NS(=O)(=O)c1ccc(Cl)cc1	CYP2C19 inh 56
CC(C)Nc1nc(Oc2ccc(Cl)cc2Cl)cc(C(F)(F)F)n1	none (no result: MRP resist rev)
CN(C)CCNC(=O)COc1ccc(Cl)cc1Cl	none (no result: CYP2C19 inh, CYP2C19 act, CYP2C9 act, CYP2C9 inhib, MRP resist rev)
CCN1CCN(C(=O)c2cc3nc(-c4ccccc4)cc(C(F)(F)F)n3n2)CC1	none
COC(C(=O)Nc1ccc(S(=O)(=O)N2CCCCC2)cc1)c1ccccc1 (stereo not drawn)	CYP2C9 inhib 80
COc1ccc(NC(=O)/C=C/C(=O)O)cc1Cl	none (no result: MRP resist rev)
Nc1nc(SCC(=O)NCCC(c2ccccc2)c2ccccc2)n[nH]1	CYP2C19 inh 96, CYP2C9 inhib 71
Cc1ccc(C(=O)OC/C(O)=C(\C#N)c2nc3ccccc3[nH]2)cc1S(=O)(=O)N1CCOCC1	none (no result: CYP2C19 inh, CYP2C19 act, CYP2C9 act, CYP2C9 inhib, MRP resist rev)
O=C(NCc1ccco1)c1cc(S(=O)(=O)N2CCCc3ccccc32)ccc1Cl	CYP2C19 inh 81 (no result: MRP resist rev)
Cc1ccsc1C(=O)OCC(=O)N1CC(=O)Nc2ccccc21	none
COc1ccc(C(=O)NCCSCc2ccccc2C)cc1	CYP2C19 inh 55.3, CYP2C9 inhib 52.3 (no result: MRP resist rev)
NC(=O)CSc1nnc(-c2ccc(S(=O)(=O)N3CCOCC3)cc2)n1CC1CCCO1 (stereo not drawn)	none
Cc1ccccc1NC(=O)c1c(O)c2cccc3c2n(c1=O)CCC3	none (no result: MRP-1 activ)
Cc1cc2c(cc1C)CSC(c1ccccc1OC(=O)C(C)(C)C)SC2	CYP2C9 inhib 52.4 (no result: MRP resist rev)
O=C(NCCCn1ccnc1)c1cc2c(s1)CCCCC2	CYP2C19 inh 93, CYP2C9 inhib 73
O=C(COC(=O)/C=C/c1ccccc1Cl)NCCc1ccc(Cl)cc1Cl	none (no result: CYP2C19 inh, CYP2C19 act, CYP2C9 act, CYP2C9 inhib, MRP resist rev)
Cc1ccc(N=Nc2c(N)[nH]n3c(=O)cc(-c4ccccc4)nc23)cc1	MRP-1 activ 6.0 (no result: MRP resist rev)
COc1ccc(-c2nc(N)n(C(=O)c3ccccc3Cl)n2)cc1	none (no result: CYP2C19 inh, CYP2C19 act, CYP2C9 act, CYP2C9 inhib, MRP resist rev)
COc1ccc(C2N(C(=O)c3ccccc3)CCN2C(=O)c2ccccc2)cc1	CYP2C19 inh 69
N#CCCn1nc(-c2ccccc2)cc1-n1c(C(F)(F)F)nc2ccccc21	CYP2C19 inh 87, CYP2C9 inhib 96

High-throughput results (PubChem)
